Results filed as inconclusive are left out. The source made the active and inactive calls. Rule for the calls: active = hit-call score of the fitted dose curve at least 0.9, where 1 is the maximum; inconclusive = response in the unintended direction; inactive = score below 0.9.
What was measured:
[1] = biological target: Cellular tumor antigen p53 (Homo sapiens) (UniProt P04637); test: TOX21_p53_BLA_p2_ratio: Tox21 HCT-116 p53 Agonism Beta-lactamase Assay, Ratio, Phase 2 (AID 2283592)
How it was run: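 An inducible beta-lactamase reporter in HCT116 cells signals p53 pathway activation. After 16 h chemical exposure at 37C, cells load CCF4-AM substrate for 2 h at room temperature; activity is the cleaved/uncleaved emission ratio relative to DMSO.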

[2] = biological target: Cellular tumor antigen p53 (Homo sapiens) (UniProt P04637); test: TOX21_p53_BLA_p3_ratio: Tox21 HCT-116 p53 Agonism Beta-lactamase Assay, Ratio, Phase 3 (AID 2283596)
How it was run: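 HCT116 p53-bla cells (4000/well) given compound in DMSO (217-fold dilution) after 5 h, incubated 16 h at 37C. CCF4-AM substrate 2 h at room temperature; 460/530 nm emission ratio, gain fitted against DMSO.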

[3] = biological target: Cellular tumor antigen p53 (Homo sapiens) (UniProt P04637); test: TOX21_p53_BLA_p5_ratio: Tox21 HCT-116 p53 Agonism Beta-lactamase Assay, Ratio, Phase 5 (AID 2283599)
How it was run: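 Beta-lactamase reporter ratio (blue 460 nm over green 530 nm, 405 nm excitation) after 2 h CCF4-AM loading, in HCT-116 cells exposed 16 h at 37 C to compounds pinned at 217-fold dilution. Increases relative to DMSO baseline scored.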

[4] = biological target: Cellular tumor antigen p53 (Homo sapiens) (UniProt P04637); test: TOX21_p53_BLA_p4_ratio: Tox21 HCT-116 p53 Agonism Beta-lactamase Assay, Ratio, Phase 4 (AID 2283601)
How it was run: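 Signal is the blue/green (460nm/530nm) ratio of cleaved versus uncleaved CCF4-AM substrate, read after 2 h substrate loading. Cells were HCT116 carrying the p53-responsive beta-lactamase reporter, dosed 16 h at 37C, 5% CO2; CellTiter-Glo measured in parallel.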

[5] = TOX21_p53_BLA_p5_viability: Viability Assessment in the Tox21 HCT-116 p53 Agonism Beta-lactamase Assay, Phase 5 (AID 2283600)
How it was run: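 Counter-readout for cytotoxicity: ATP-dependent luminescence from CellTiter-Glo, read in the beta-lactamase wells after 30 min at RT, following a 16 h compound exposure at 37C.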

[6] = TOX21_p53_BLA_p4_viability: Viability Assessment in the Tox21 HCT-116 p53 Agonism Beta-lactamase Assay, Phase 4 (AID 2283597);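 note: hits lower the luminescence signal meaning cytotoxicity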
How it was run: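 Compound exposure of HCT116 cells lasts 16 h at 37C, 5% CO2, with DMSO stocks diluted 217-fold. Cellular ATP is then quantified by CellTiter-Glo luminescence after 30 min at room temperature.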

Measured: outcome

Sequence of Cellular tumor antigen p53 (Homo sapiens) (P04637 whole entry, looked up): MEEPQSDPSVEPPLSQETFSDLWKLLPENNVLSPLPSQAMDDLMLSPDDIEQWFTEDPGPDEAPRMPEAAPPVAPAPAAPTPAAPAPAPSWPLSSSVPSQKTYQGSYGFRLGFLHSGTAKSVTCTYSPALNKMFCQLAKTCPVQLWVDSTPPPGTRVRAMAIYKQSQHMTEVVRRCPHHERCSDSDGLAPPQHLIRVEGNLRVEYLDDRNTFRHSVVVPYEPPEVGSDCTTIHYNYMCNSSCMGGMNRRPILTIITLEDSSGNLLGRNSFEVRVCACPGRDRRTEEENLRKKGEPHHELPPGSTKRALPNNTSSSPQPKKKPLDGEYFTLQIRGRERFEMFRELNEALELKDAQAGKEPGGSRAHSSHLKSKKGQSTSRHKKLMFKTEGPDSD

CC[C@@H](CO)NC(=O)[C@@H]1C=C2c3cccc4c3c(cn4C)C[C@H]2N(C)C1
inactive: [1] | [2] | [3] | [4]

C=CC(C)(CCC=C(C)C)OC(=O)c1ccccc1N (stereo unspecified)
not listed: [6]
inactive: all other assays above

C[C@]12CC[C@H]3[C@@H](CCC4=C(O)C(=O)CC[C@@H]43)[C@@H]1CC[C@@H]2OC(=O)CCC1CCCC1
inactive: [1] | [2] | [6] | [4]

CCOP(=S)(OCC)SCCl
not listed: [3]
inactive: all other assays above

c1csc(C2(N3CCCCC3)CCCCC2)c1
inactive: [1] | [2] | [3] | [4]

CCOC(=O)c1ncn2c1CN(C)C(=O)c1c(I)cccc1-2
inactive: [1] | [2] | [3] | [4]

OC(c1ccccc1)(c1ccccc1)C1CCNCC1
inactive: [1] | [2] | [3] | [4]

Cc1cccc(C#N)c1
not listed: [6]
inactive: all other assays above

CC(=O)OO
inactive: [1] | [2] | [3] | [4]

CN(C)CCc1c[nH]c2ccc(O)cc12
inactive: [1] | [2] | [3]

CON(C)C(=O)Nc1ccc(Cl)cc1
inactive: [1] | [2] | [3] | [4]

From PubChem BioAssay (EPA / NIEHS)
